“And” between values parts separate entries of the source, which are not always exact repeats. Equal values may be shown once. The source made the active and inactive calls. Calls follow the shape of the dose curve; as a rule, active = well fitted inhibition curve with a large enough effect; inconclusive = small, poorly fitted or top-dose-only effect; inactive = flat fitted curve, though single readings scatter.

The nature of this test: Quantitative high throughput screen for delayed death inhibitors of the malarial parasite plastid, 96 hour incubation. As to conditions: P. falciparum luciferase growth. An excerpt:
NIH Molecular Libraries Probe Production Network [MLPCN] NIH Chemical Genomics Center [NCGC] MLPCN Grant: R21 NS059500 Assay Provider: David Fidock and Eric Ekland, Columbia University The goal of this screen is to discover new antimalarial compounds that act by inhibiting the development of the apicoplast in the malarial parasite Plasmodium falciparum. The biochemical processes that make this organelle essential for erythrocytic stage parasites are not well understood. However, antibiotics, such as azithromycin and tetracycline, which target the apicoplast translational machinery, have a potent antimalarial effect. […] We have developed a cell-based assay that measures parasite growth based on the expression of an integrated copy of a firefly luciferase reporter. To detect small molecules that cause this 'delayed death' phenotype, erythrocytes infected with the luciferase-expressing parasites were incubated with compounds for either one or two generations, corresponding to 48 and 96 hours, respectively. Compounds that inhibit parasite growth in the second generation, but not the first, should be enriched in antimalarials that target the apicoplast. Growth inhibition is detected by a decrease in luciferase activity
Four microliters of culture medium (RPMI 1640 with 0.5% w/v Albumax (GIBCO), 24 mM sodium bicarbonate and 10 ug/mL gentamycin) were dispensed by a Multi-drop Combi into white solid 1536-well plates (Grenier) and 23 nL compound was added by a pin tool. Four microliters of infected erythrocytes (2% hematocrit, 0.1% parasitemia final concentration) in culture medium were dispensed and the plates incubated for 96 hours at 37 C in 5% CO2. Two microliters of luciferase detection reagent was added and luminescence was detected by a ViewLux (PerkinElmer) reader
As to `C[C@@H]1CN(C)C(=O)c2cc(NC(=O)Nc3ccccc3)ccc2O[C@@H](C)CCCCO[C@@H]1CN(C)S(=O)(=O)c1ccc(F)cc1`, the Potency is 1000 nM (active).

On to `C=CCOC(=O)N(C)C[C@@H]1OCCCC[C@H](C)Oc2ccc(NC(=O)Nc3ccccc3)cc2C(=O)N([C@@H](C)CO)C[C@H]1C`, for which the Potency was 252 nM (active).

For the molecule `C[C@@H]1CN([C@@H](C)COC(=O)C(C)(C)C)C(=O)c2cc(NC(=O)Nc3ccccc3)ccc2O[C@@H](C)CCCCO[C@H]1CN(C)S(=O)(=O)c1ccc(F)cc1`, the Potency is 5.7 nM (active).

Take `C[C@@H]1CN([C@@H](C)COC(C)(C)C)C(=O)c2cc(NC(=O)Nc3ccccc3)ccc2O[C@@H](C)CCCCO[C@H]1CN(C)S(=O)(=O)c1ccc(F)cc1`: the Potency is 0.8 nM (active).

For the molecule `CC(C)NC(=O)Nc1ccc2c(c1)C(=O)N([C@@H](C)CO)C[C@@H](C)[C@H](CN(C)S(=O)(=O)c1ccc(F)cc1)OCCCC[C@H](C)O2`, the Potency was 449 nM (active).

For the molecule `C[C@@H]1CN(CCO)C(=O)c2cc(NC(=O)Nc3ccccc3)ccc2O[C@@H](C)CCCCO[C@H]1CN(C)S(=O)(=O)c1ccc(F)cc1`, the Potency is 179 nM (active).

`COc1ccc(COC[C@H](C)N2C[C@@H](C)[C@H](CN(C)Cc3ccc(OC)cc3)OCCCC[C@H](C)Oc3ccc(NC(=O)Nc4ccccc4)cc3C2=O)cc1`: the Potency is 449 nM (active).

With `C[C@@H]1CN([C@@H](C)CO)C(=O)c2cc(NC(=O)Nc3ccccc3)ccc2O[C@@H](C)CCCCO[C@H]1CN(C)S(=O)(=O)c1ccc(C(F)(F)F)cc1`, the Potency was 798 nM (active).

As for `C[C@@H]1CN([C@@H](C)CO)C(=O)c2cc(Nc3nc4ccccc4o3)ccc2O[C@@H](C)CCCCO[C@H]1CN(C)S(=O)(=O)c1ccc(F)cc1`, the Potency is 1130 nM (active).

With `C[C@@H]1CCCCO[C@@H](CN(C)Cc2ccc(F)cc2)[C@H](C)CN([C@@H](C)CO)C(=O)c2cc(NC(=O)Nc3ccccc3)ccc2O1`, the Potency was 2830 nM (active).

`C[C@@H]1CN(CCO[Si](C)(C)C(C)(C)C)C(=O)c2cc(NC(=O)Nc3ccccc3)ccc2O[C@@H](C)CCCCO[C@H]1CN(C)S(=O)(=O)c1ccc(F)cc1`: the Potency was 40 nM (active).

As to `COCCOCOC[C@H](C)N1C[C@@H](C)[C@H](CN(C)S(=O)(=O)c2ccc(F)cc2)OCCCC[C@H](C)Oc2ccc(NC(=O)Nc3ccccc3)cc2C1=O`, the Potency is 11.3 nM (active).

Regarding `C[C@@H]1CN([C@H](C)CO[Si](C)(C)C(C)(C)C)C(=O)c2cc(NC(=O)Nc3ccccc3)ccc2O[C@@H](C)CCCCO[C@H]1CN(C)S(=O)(=O)c1ccc(F)cc1`, the Potency was 159 nM (active).

Consider `C[C@@H]1CN([C@@H](C)CO)C(=O)c2cc(NC(=O)Nc3ccccc3)ccc2O[C@@H](C)CCCCO[C@H]1CN(C)Cc1ccc(C(F)(F)F)cc1`, for which the Potency was 711 nM (active).

As to `C=CCOC(=O)N(C)C[C@@H]1OCCCC[C@H](C)Oc2ccc(NC(=O)Nc3ccccc3)cc2C(=O)N([C@H](C)COC(=O)c2ccccc2)C[C@H]1C`, the Potency was 504 nM (active).

With `C[C@@H]1CN([C@@H](C)COC(=O)c2ccccc2)C(=O)c2cc(NC(=O)Nc3ccccc3)ccc2O[C@@H](C)CCCCO[C@H]1CN(C)C(=O)OC(C)(C)C`, the Potency is 356 nM (active).

In the case of `C[C@@H]1CN([C@@H](C)CO)C(=O)c2cc(NC(=O)Nc3ccccc3)ccc2O[C@@H](C)CCCCO[C@H]1CN(C)C(=O)OC(C)(C)C`, the Potency was 711 nM (active).

Regarding `C[C@@H]1CN([C@@H](C)CO)C(=O)c2cc(NC(=O)Nc3ccccc3)ccc2O[C@@H](C)CCCCO[C@H]1CN(C)S(=O)(=O)c1cccnc1`, the Potency is 2830 nM (active).

As for `C[C@@H]1CN([C@@H](C)CO)C(=O)c2cc(NC(=O)Nc3ccccc3)ccc2O[C@@H](C)CCCCO[C@H]1CN(C)S(=O)(=O)c1ccccc1F`, the Potency was 449 nM (active).

As to `C[C@@H]1CN([C@@H](C)CO)C(=O)c2cc(NC(=O)Nc3ccccc3)ccc2O[C@@H](C)C/C=C/CO[C@H]1CN(C)S(=O)(=O)c1ccc(F)cc1`, the Potency is 79.8 nM (active).

As to `C[C@@H]1CN([C@@H](C)CO)C(=O)c2cc(N)ccc2O[C@@H](C)CCCCO[C@H]1CN(C)S(=O)(=O)c1ccc(F)cc1`, the Potency was 63.4 nM (active).

With `C[C@@H]1CN([C@@H](C)CN=[N+]=[N-])C(=O)c2cc(NC(=O)Nc3ccccc3)ccc2O[C@@H](C)CCCCO[C@H]1CN(C)S(=O)(=O)c1ccc(F)cc1`, the Potency was 3.6 nM (active).

Take `COc1ccc(COCCN2C[C@@H](C)[C@H](CN(C)S(=O)(=O)c3ccc(F)cc3)OCCCC[C@H](C)Oc3ccc(NC(=O)Nc4ccccc4)cc3C2=O)cc1`: the Potency was 71.1 nM (active).

As to `C[C@@H]1CN([C@@H](C)CO)C(=O)c2cc(NC(=O)Nc3ccccc3)ccc2O[C@@H](C)C/C=C\CO[C@H]1CN(C)S(=O)(=O)c1ccc(F)cc1`, the Potency was 252 nM (active).

As to `COCOC[C@H](C)N1C[C@@H](C)[C@H](CN(C)S(=O)(=O)c2ccc(F)cc2)OCCCC[C@H](C)Oc2ccc(NC(=O)Nc3ccccc3)cc2C1=O`, the Potency was 8 nM (active).

As to `C=CCOC(=O)N(C)C[C@H]1OCCCC[C@H](C)Oc2ccc(NC(=O)Nc3ccccc3)cc2C(=O)N([C@@H](C)CO[Si](C)(C)C(C)(C)C)C[C@H]1C`, the Potency is 126 nM (active).

As for `C[C@@H]1CCCCO[C@H](CN(C)C(=O)Nc2ccc(F)cc2)[C@H](C)CN([C@@H](C)CO)C(=O)c2cc(NS(=O)(=O)c3ccccc3)ccc2O1`, the Potency was 113 nM (active).

As for `Cc1noc(C)c1NC(=O)Nc1ccc2c(c1)C(=O)N(C(C)C)C[C@@H](C)[C@H](CN(C)S(=O)(=O)c1ccc(F)cc1)OCCCC[C@H](C)O2`, the Potency was 44.9 nM (active) and 1.42 µM (active).

On to `C[C@@H]1CN([C@@H](C)CO)C(=O)c2cc(NC(=O)Nc3ccccc3)ccc2O[C@@H](C)CCCCO[C@H]1CN(C)S(=O)(=O)c1cccc(F)c1`, for which the Potency is 7.1 nM (active).

Consider `C[C@@H]1CN([C@@H](C)COC(=O)c2ccccc2)C(=O)c2cc(NC(=O)Nc3ccccc3)ccc2O[C@@H](C)CCCCO[C@H]1CN(C)S(=O)(=O)c1ccc(F)cc1`, for which the Potency was 44.9 nM (active).

As for `CC(C)N1C[C@@H](C)[C@H](CN(C)S(=O)(=O)c2ccc(F)cc2)OCCCC[C@H](C)Oc2ccc(NC(=O)Nc3ccccc3)cc2C1=O`, the Potency is 17.9 nM (active).

Regarding `Cc1noc(C)c1NC(=O)Nc1ccc2c(c1)C(=O)N([C@@H](C)CO)C[C@@H](C)[C@H](CN(C)S(=O)(=O)c1ccc(F)cc1)OCCCC[C@H](C)O2`, the Potency is 79.8 nM (active).

As to `C[C@@H]1CN([C@@H](C)CO[Si](C)(C)C(C)(C)C)C(=O)c2cc(NC(=O)Nc3ccccc3)ccc2O[C@@H](C)CCCCO[C@H]1CN(C)S(=O)(=O)c1ccc(F)cc1`, the Potency was 0.6 nM (active).
